# High-throughput results as filed in PubChem BioAssay.
# Sampled rows, rich in hits. Any-hit rate of the full collection: about 0.82%.
# eLon inh: inhibitors of E. coli Lon protease, primary screen, biochemical, fluorescence polarization; P0A9M0; purified E. coli Lon protease; inhibition, % at 7.94 µM; actives 0.42% (n = 360,000); in the data active = inhibition above about 13%, passing the limit was not always enough;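 also: 0% = enzyme with probe and DMSO and 100% = no enzyme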
# Target sequence (P0A9M0 whole entry, looked up): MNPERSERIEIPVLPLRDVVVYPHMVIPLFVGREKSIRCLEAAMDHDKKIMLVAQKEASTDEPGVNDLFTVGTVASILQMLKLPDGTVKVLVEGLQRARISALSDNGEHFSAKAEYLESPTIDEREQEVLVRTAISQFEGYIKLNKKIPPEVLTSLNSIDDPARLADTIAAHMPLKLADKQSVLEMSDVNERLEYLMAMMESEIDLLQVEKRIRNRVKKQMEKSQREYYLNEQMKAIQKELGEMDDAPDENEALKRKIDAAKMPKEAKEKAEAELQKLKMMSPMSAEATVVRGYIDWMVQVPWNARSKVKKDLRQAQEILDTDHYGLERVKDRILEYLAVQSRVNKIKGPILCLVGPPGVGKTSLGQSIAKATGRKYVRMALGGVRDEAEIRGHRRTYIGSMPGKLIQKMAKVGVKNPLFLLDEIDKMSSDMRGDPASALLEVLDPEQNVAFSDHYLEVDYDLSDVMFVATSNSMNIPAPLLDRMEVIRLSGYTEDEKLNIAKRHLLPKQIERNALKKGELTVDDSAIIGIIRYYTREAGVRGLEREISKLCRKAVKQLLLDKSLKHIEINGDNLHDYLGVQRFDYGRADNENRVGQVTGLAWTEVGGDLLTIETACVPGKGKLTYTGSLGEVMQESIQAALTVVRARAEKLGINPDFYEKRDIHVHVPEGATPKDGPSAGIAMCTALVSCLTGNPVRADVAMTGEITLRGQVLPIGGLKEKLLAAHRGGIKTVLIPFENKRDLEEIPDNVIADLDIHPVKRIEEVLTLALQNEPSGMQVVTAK
# RTF Ca sens act: cardiac RTF calcium sensitivity activators, primary screen, biochemical, IANBD-TnC fluorescence, EC20 calcium; Troponin I, cardiac muscle (Homo sapiens) + Troponin T, cardiac muscle (Homo sapiens) + …; IANBD-labeled TnC RTF fluorescence at EC20 calcium; 0% EC20 calcium, 100% full calcium; activation, % at 7.2 µM; actives 0.24% (n = 340,000); AID 493008, 2010;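 active = activation above the mean over all tested compounds plus 3 SD, cut at about 30% in these data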;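 also: rise in fluorescence read as greater calcium sensitivity of cardiac thin filaments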
# Cardiac RTF inh: cardiac RTF calcium sensitivity inhibitors, primary screen, biochemical, IANBD-TnC fluorescence, EC70 calcium. Troponin I, cardiac muscle (Homo sapiens) + Troponin T, cardiac muscle (Homo sapiens) + …. IANBD-labeled cardiac RTF, Ca2+ fluorescence. inhibition, % at 7.15 µM. actives 0.12% (n = 340,000). AID 493244, 2011;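 active = inhibition above the mean inhibition of all tested compounds plus 3 SD, cut at about 17% in these data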;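 also: assay run at fixed EC70 calcium of 1.6 mM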
# LANA DNA inh: inhibitors of KSHV C-LANA binding to DNA, primary screen, biochemical, fluorescence polarization, FAM-LBS DNA, MBP-C-LANA, single point. Kaposi's sarcoma herpesvirus LANA C-terminal domain (residues 932-1162) DNA binding. inhibition, % at 9 µM. actives 0.078% (n = 340,000);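 active = highest replicate inhibition at or above 60% at 9 µM, even if other replicates fall short; inactive = all replicates below 60% inhibition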;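 also: 0% = neutral control wells and 100% = 4 µM acridine orange control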
# Keap1 Nrf2 FP: Keap1-Nrf2 protein-protein interaction inhibitors, primary screen, biochemical, fluorescence polarization, single point. Kelch-like ECH-associated protein 1 (Homo sapiens), Q14145. Keap1 Kelch-Nrf2 peptide fluorescence polarization, 1536-well. inhibition, % at 9.4 µM. actives 0.15% (n = 340,000). AID 504523, 2011; in the data active = inhibition above about 12%;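 also: human Keap1 Kelch domain with fluorescein labeled Nrf2 9mer peptide probe; 0% = neutral control wells and 100% = peptide positive control; higher means more block of Keap1 binding to Nrf2 peptide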
# Keap1 TSA: Keap1 Kelch domain binders by thermal stabilisation, dose response, biophysical, thermal shift, RT-PCR instrument, cherry-pick; max delta Tm, degrees C; delta Tm; stronger effect = higher value; AID 651823, 2012; shares compounds with Keap1 Nrf2 FP; actives 8% (n = 400); in the data active = max delta Tm above about 0.48 degrees C
# Sypro dye melt: Sypro Orange dye melt without protein, dose response, artefact control for Keap1-Nrf2 interaction inhibitor project, biochemical, thermal shift counterscreen, cherry-pick. shares compounds with Keap1 Nrf2 FP. Sypro Orange dye-only thermal melt, no protein, delta Tm; top dose 26 µM. delta Tm, degrees C (no concentration beside the values). 140 tested, under 10 active. AID 651858, 2012;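 active = at highest dose tested, delta Tm positive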
# E coli Lon conf: E. coli Lon protease inhibitor retest, confirmation, biochemical, fluorescence polarization; shares compounds with eLon inh; purified E. coli Lon; inhibition, % at 7.94 µM; actives 31% (n = 1,400); AID 602230, 2012; in the data active = inhibition above about 16%;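 also: 0% = enzyme with probe and DMSO and 100% = no enzyme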
# * marks the source's active call; other numbers are inactive results; i = inactive; nt = not tested or not shown; + = active, no number.
SMILES,eLon inh,RTF Ca sens act,Cardiac RTF inh,LANA DNA inh,Keap1 Nrf2 FP,Keap1 TSA,E coli Lon conf,others
CCC1(c2ccccc2)NC(=O)N(CC(=O)Nc2ccc3c(c2)CCC3)C1=O (stereo unspecified),-9,nt,nt,nt,nt,nt,nt,
CC(=O)c1c(C)[nH]c(C(=O)CSc2nnc(-c3ccccc3)n2Cc2ccc3c(c2)OCO3)c1C,18*,-8,-2,-2,3,nt,4,
Nc1ccc2c3c(cccc13)C(=O)N(c1ccccc1)C2=O,+,972*,i,19,31*,-0.06,+,
CC(=O)Nc1c(N)c2ccccc2oc1=O,-6,0,-2,5,14*,-0.16,nt,Sypro dye melt=-26
CC(C)C(=O)Nc1cc2c3c(c1)CCC(=O)N3CCC2,-10,-5,-10,0,1,nt,nt,
Cc1sc2ccccc2[n+]1CC(=O)c1ccccc1,-5,5,-9,11,22*,-0.12,nt,
O=S(=O)([O-])CCC[n+]1c(SCCCS(=O)(=O)O)sc2ccc(Cl)cc21,-5,-4,-6,-1,21*,-0.02,nt,Sypro dye melt=-26
CCCCC1=CC2=C(c3ccco3)C(=O)C(C)(OC(=O)c3ccc(OC)cc3)C(=O)C2=CN1CCOC (stereo unspecified),48*,3,-8,2,-1,nt,12,
CC(=O)c1cccc(NC(=O)COc2cc(C)on2)c1,-4,-2,-3,-1,-3,nt,nt,
CCCc1cc(=O)n2nc(N3CCC(C(=O)N4CCN(c5cccc(OC)c5)CC4)CC3)sc2n1,24*,0,-5,-1,-3,nt,1,
CC(OC(=O)Cn1cnc2c1c(=O)n(C)c(=O)n2C)C(=O)NC1CCCCC1C (stereo unspecified),-16,-3,-4,0,-1,nt,nt,
CC1(C)Cc2cccc(OCC(=O)Nc3cc(S(C)(=O)=O)ccc3Cl)c2O1,10,-4,1,0,-5,nt,nt,
COc1ccc(S(=O)(=O)N2CCN(Cc3ccc4c(c3)OCO4)CC2)cc1,43*,-1,2,1,0,nt,2,
CC1(C)CC(=O)C=C(NNC(=O)c2cccnc2)C1,31,nt,nt,nt,nt,nt,nt,
Cc1ccc(C2C3CN(C(C)C)CC=C3C(C#N)=C(N)C2(C#N)C#N)cc1 (stereo unspecified),36*,136*,-130,41,23*,0.02,48*,
CC(=O)Nc1ccc(SCCCC(=O)c2ccccc2)cc1,0,-10,-9,2,7,nt,nt,
Cn1c(=O)c(NCCc2ccccc2)c2c3c(cccc31)C(=O)c1ccccc1-2,+,+,i,101*,45*,0,-457,
COc1cccc(=O)c2c(C)n(-c3cc(C)cc(C)c3)c(C)c12,12,3,-3,2,-5,nt,nt,
CCOC(=O)C1CCCN(C(=O)C2c3ccccc3Oc3ccccc32)C1 (stereo unspecified),+,93*,-109,119*,47*,-0.16,36*,Sypro dye melt=-45
CCOc1cccc(C2C(C(=O)c3ccc(C)o3)=C(O)C(=O)N2c2nccs2)c1 (stereo unspecified),98*,7,-25,21,24*,-0.09,118*,
CC(C)(C)c1cc[n+](-c2[nH]c(=O)sc2/C=N/NC([S-])=Nc2ccccc2)cc1,165*,81*,-127,51,31*,-0.09,71*,Sypro dye melt=-23
CCOC(=O)C(CC1=CS(=O)(=O)c2ccc(Cl)cc21)(NC(C)=O)C(=O)OCC,-5,nt,nt,nt,nt,nt,nt,
Cc1noc(NS(=O)(=O)c2ccc(NC(=O)c3cccc(S(=O)(=O)Nc4ccccc4F)c3)cc2)c1C,5,-5,-4,0,-3,nt,nt,
Nc1ccc2nc3c(=O)n(C4CCCCC4)c(=O)[nH]c3nc2c1,+,457*,i,39,60*,-0.05,183*,Sypro dye melt=-34
COc1cc2[nH]c(=O)n(C3CCCCC3)c(=O)c2cc1OC,7,4,1,0,-1,nt,nt,
SMILES,eLon inh,RTF Ca sens act,Cardiac RTF inh,LANA DNA inh,Keap1 Nrf2 FP,Keap1 TSA,E coli Lon conf,others
CC(=O)NC12CC3CC(C1)CC(C(=O)Nc1nc4ccc(S(C)(=O)=O)cc4s1)(C3)C2,-1,-6,-1,1,-5,nt,nt,
CCCCn1c(=O)[nH]c2nc3cc(N)ccc3nc2c1=O,+,767*,i,84,50*,-0.04,+,Sypro dye melt=-28
Cc1cc2nc3c(=O)[nH]c(=S)[nH]c3nc2cc1NC(=O)C(F)(F)F,+,65*,-176,55,27*,-0.07,145*,
COc1ccccc1CNC(=O)[C@H](NC(=O)C1CCN(C(=O)[C@@H](N)CCSC)CC1)C(C)C,-4,-3,-11,3,-8,nt,nt,
c1ccc2[nH]c3cc4ncnc4cc3nc2c1,153*,58*,-48,75*,35*,0,+,
O=C(CSc1nnc(CSc2nc3ccccc3s2)o1)NC1CCCCC1,5,4,-7,1,-4,nt,nt,
O=[N+]([O-])c1ccc(-c2ccc(C=Nc3cccc4ccccc34)o2)cc1,-2,-1,-7,-2,3,nt,nt,
O=C(NC1CCCCC1)c1cccc2c1C(=O)c1ccc(N3CCCC3)cc1S2(=O)=O,-30,24,-10,1,2,nt,nt,
COc1ccc(C=Nc2cccnc2N)cc1,+,11,-101,14,23*,-0.2,-14,
COCCNC(=O)c1c[nH]c2ccc(S(=O)(=O)Nc3ccc(F)cc3F)cc2c1=O,6,-5,-2,-1,-2,nt,nt,
COC(=O)C1CCN(C(=O)c2cc(OC)c(OC)c(OC)c2)CC1,-4,5,-16,0,-1,nt,nt,
CCN(CC)C(=O)C1c2ccccc2Oc2ccccc21,+,-8,2,77*,39*,-0.12,-51,
COc1ccc(NC(=O)c2cccc(-c3ccc(O)cc3)c2)cn1,74*,16,-36,41,13*,0.15,35*,
COc1ccc(CCNC(=O)c2ccc(OC)c(OC)c2)cc1OC,-8,-4,-6,-1,-1,nt,nt,
NNc1nc2ccc(F)cc2s1,4,-3,5,1,-2,nt,nt,
